# Source: article PMC5540273 (PLoS ONE, 2017)
# “And” between values parts separate entries of the source, which are not always exact repeats. Equal values may be shown once. Read-outs that look alike come from different tables or passages of the source.
# Assays:
# [1] = system: TSSK3; conditions: concentration: 1 μM, replicates: in singlicate, n = 1
# [2] = system: TTK; conditions: concentration: 1 μM, replicates: in singlicate, n = 1
# [3] = system: TXK; conditions: concentration: 1 μM, replicates: in singlicate, n = 1
# [4] = system: TYK2(JH1domain-catalytic); conditions: concentration: 1 μM, replicates: in singlicate, n = 1
# [5] = system: TYK2(JH2domain-pseudokinase); conditions: concentration: 1 μM, replicates: in singlicate, n = 1
# [6] = system: TYRO3; conditions: concentration: 1 μM, replicates: in singlicate; n = 1
# [7] = system: ULK1; conditions: concentration: 1 μM, replicates: in singlicate, n = 1
# [8] = system: ULK2; conditions: concentration: 1 μM, replicates: in singlicate, n = 1
# [9] = system: ULK3; conditions: concentration: 1 μM, replicates: in singlicate, n = 1
# [10] = system: T1, VEGFR2; conditions: concentration: 1 μM, replicates: in singlicate, n = 1
# T1 construct: gene KDR
# [11] = system: T2, VPS34; conditions: concentration: 1 μM, replicates: in singlicate, n = 1
# T2 construct: gene PIK3C3
# [12] = system: VRK2; conditions: concentration: 1 μM, replicates: in singlicate, n = 1
# [13] = system: WEE1; conditions: concentration: 1 μM, replicates: in singlicate; n = 1
# [14] = system: WEE2; conditions: concentration: 1 μM, replicates: in singlicate, n = 1
# [15] = system: WNK1; conditions: concentration: 1 μM, replicates: in singlicate; n = 1
# [16] = system: WNK2; conditions: concentration: 1 μM, replicates: in singlicate, n = 1
# [17] = system: WNK3; conditions: concentration: 1 μM, replicates: in singlicate, n = 1
# [18] = system: WNK4; conditions: concentration: 1 μM, replicates: in singlicate, n = 1
# [19] = system: T3, YANK1; conditions: concentration: 1 μM, replicates: in singlicate, n = 1
# T3 construct: gene STK32A
# [20] = system: T4, YANK2; conditions: concentration: 1 μM, replicates: in singlicate; n = 1
# T4 construct: gene STK32B
# 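Further: KINOMEscan kinase panel screen.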
smiles,measurement,setting,value
Cc1cn2c(=O)cc(N3CCOCC3)nc2n1Cc1cccc(Cl)c1Cl [GSK2334006],%Inh,[1],29%
same,%Inh,[2],0%
same,%Inh,[3],8%
same,%Inh,[4],19%
same,%Inh,[5],18%
same,%Inh,[6],7%
same,%Inh,[7],0%
same,%Inh,[8],0%
same,%Inh,[9],7%
same,%Inh,[10],8%
same,%Inh,[11],96.7%
same,%Inh,[12],0%
same,%Inh,[13],20%
same,%Inh,[14],16%
same,%Inh,[15],0%
same,%Inh,[16],19%
same,%Inh,[17],27%
same,%Inh,[18],0%
same,%Inh,[19],23%
same,%Inh,[20],0%
NCCNS(=O)(=O)c1ccc(-c2ccnc3[nH]ccc23)cc1 [GSK977617],%Inh,[1]; 1 µM,34% and 22%
same,%Inh,[2]; 1 µM,36% and 30%
same,%Inh,[3]; 1 µM,10% and 0%
same,%Inh,[4]; 1 µM,84% and 79%
same,%Inh,[5]; 1 µM,38% and 30%
same,%Inh,[6],0%
same,%Inh,[7]; 1 µM,93.8% and 83%
same,%Inh,[8]; 1 µM,39% and 33%
same,%Inh,[9]; 1 µM,64% and 35%
same,%Inh,[10]; 1 µM,7% and 24%
same,%Inh,[11]; 1 µM,90% and 80%
same,%Inh,[12]; 1 µM,13% and 7%
same,%Inh,[13],9%
same,%Inh,[14]; 1 µM,5% and 15%
same,%Inh,[15],0%
same,%Inh,[16]; 1 µM,7% and 0%
same,%Inh,[17]; 1 µM,8% and 15%
same,%Inh,[18]; 1 µM,0% and 5%
same,%Inh,[19]; 1 µM,36% and 0%
same,%Inh,[20],0%
Cc1nnc(-c2ccc(C)c(-c3ccc(C(=O)Nc4ccc(NS(C)(=O)=O)cc4)cc3)c2)o1 [GW702865],%Inh,[1],3%
same,%Inh,[2],0%
same,%Inh,[3],0%
same,%Inh,[4],20%
same,%Inh,[5],11%
same,%Inh,[6],0%
same,%Inh,[7],0%
same,%Inh,[8],0%
same,%Inh,[9],0%
same,%Inh,[10],9%
same,%Inh,[11],0%
same,%Inh,[12],0%
same,%Inh,[13],17%
same,%Inh,[14],0%
same,%Inh,[15],0%
same,%Inh,[16],1%
same,%Inh,[17],35%
same,%Inh,[18],26%
same,%Inh,[19],6%
same,%Inh,[20],0%
c1ccc(-c2cc(-c3c[nH]nc3-c3ccccn3)ccn2)cc1 [GW576604],%Inh,[1],2%
same,%Inh,[2],0%
same,%Inh,[3],0%
same,%Inh,[4],13%
same,%Inh,[5],26%
same,%Inh,[6],0%
same,%Inh,[7],0%
same,%Inh,[8],0%
same,%Inh,[9],0%
same,%Inh,[10],0%
same,%Inh,[11],18%
same,%Inh,[12],2%
same,%Inh,[13],2%
same,%Inh,[14],0%
same,%Inh,[15],0%
same,%Inh,[16],18%
same,%Inh,[17],0%
same,%Inh,[18],11%
same,%Inh,[19],12%
same,%Inh,[20],0%
COc1ccc(COc2cc(-n3cnc4ccccc43)sc2C(N)=O)cc1 [GSK1024304],%Inh,[1],17%
same,%Inh,[2],6%
same,%Inh,[3],20%
same,%Inh,[4],4%
same,%Inh,[5],0%
same,%Inh,[6],0%
same,%Inh,[7],15%
same,%Inh,[8],0%
same,%Inh,[9],0%
same,%Inh,[10],0%
same,%Inh,[11],40%
same,%Inh,[12],0%
same,%Inh,[13],0%
same,%Inh,[14],2%
same,%Inh,[15],0%
same,%Inh,[16],0%
same,%Inh,[17],12%
same,%Inh,[18],13%
same,%Inh,[19],6%
same,%Inh,[20],0%
CC(C)Oc1ccc2c(-c3ccnc(Nc4ccc(N5CCN(C)CC5)cc4)n3)cnn2n1 [GW696155],%Inh,[1],96%
same,%Inh,[2],89%
same,%Inh,[3],13%
same,%Inh,[4],98%
same,%Inh,[5],99.4%
same,%Inh,[6],0%
same,%Inh,[7],99.9%
same,%Inh,[8],99.8%
same,%Inh,[9],100%
same,%Inh,[10],60%
same,%Inh,[11],96%
same,%Inh,[12],8%
same,%Inh,[13],30%
same,%Inh,[14],0%
same,%Inh,[15],12%
same,%Inh,[16],42%
same,%Inh,[17],52%
same,%Inh,[18],31%
same,%Inh,[19],0%
same,%Inh,[20],0%
O=c1cc(N2CCOCC2)nc2n(Cc3cccc(Cl)c3Cl)c(C3CC3)nn12 [GSK2358994],%Inh,[1],0%
same,%Inh,[2],0%
same,%Inh,[3],7%
same,%Inh,[4],11%
same,%Inh,[5],0%
same,%Inh,[6],35%
same,%Inh,[7],0%
same,%Inh,[8],10%
same,%Inh,[9],0%
same,%Inh,[10],0%
same,%Inh,[11],100%
same,%Inh,[12],0%
same,%Inh,[13],0%
same,%Inh,[14],0%
same,%Inh,[15],0%
same,%Inh,[16],0%
same,%Inh,[17],0%
same,%Inh,[18],0%
same,%Inh,[19],0%
same,%Inh,[20],0%
O=C(Nc1n[nH]c2cc(-c3cccc(F)c3)ccc12)C1CC1 [SB-735464],%Inh,[1],9%
same,%Inh,[2],21%
same,%Inh,[3],14%
same,%Inh,[4],1%
same,%Inh,[5],10%
same,%Inh,[6],0%
same,%Inh,[7],2%
same,%Inh,[8],12%
same,%Inh,[9],29%
same,%Inh,[10],12%
same,%Inh,[11],0%
same,%Inh,[12],23%
same,%Inh,[13],0%
same,%Inh,[14],4%
same,%Inh,[15],28%
same,%Inh,[16],0%
same,%Inh,[17],36%
same,%Inh,[18],22%
same,%Inh,[19],0%
same,%Inh,[20],0%
Fc1ccc(-c2nn3c(OCC(F)(F)F)cccc3c2-c2ccncc2)cc1 [GW514784],%Inh,[1],5%
same,%Inh,[2],0%
same,%Inh,[3],18%
same,%Inh,[4],10%
same,%Inh,[5],36%
same,%Inh,[6],0%
same,%Inh,[7],8%
same,%Inh,[8],0%
same,%Inh,[9],9%
same,%Inh,[10],0%
same,%Inh,[11],2%
same,%Inh,[12],33%
same,%Inh,[13],10%
same,%Inh,[14],0%
same,%Inh,[15],14%
same,%Inh,[16],0%
same,%Inh,[17],27%
same,%Inh,[18],38%
same,%Inh,[19],30%
same,%Inh,[20],24%
NCC(NC(=O)c1cc(-c2cn[nH]c2)c(-c2ccnc3[nH]ccc23)s1)c1ccccc1.O=C(O)C(F)(F)F.O=C(O)C(F)(F)F (stereo not shown) [GSK1325775],%Inh,[1],23%
same,%Inh,[2],14%
same,%Inh,[3],10%
same,%Inh,[4],49%
same,%Inh,[5],31%
same,%Inh,[6],0%
same,%Inh,[7],18%
same,%Inh,[8],7%
same,%Inh,[9],14%
same,%Inh,[10],18%
same,%Inh,[11],59%
same,%Inh,[12],0%
same,%Inh,[13],0%
same,%Inh,[14],0%
same,%Inh,[15],6%
same,%Inh,[16],9%
same,%Inh,[17],21%
same,%Inh,[18],24%
same,%Inh,[19],15%
same,%Inh,[20],0%
Cc1cccc(-c2nc(-c3ccc(S(C)(=O)=O)cc3)sc2-c2ccncc2)c1,%Inh,[1],0%
same,%Inh,[2],20%
same,%Inh,[3],0%
same,%Inh,[4],2%
same,%Inh,[5],3%
same,%Inh,[6],0%
same,%Inh,[7],0%
same,%Inh,[8],0%
same,%Inh,[9],0%
same,%Inh,[10],0%
same,%Inh,[11],12%
same,%Inh,[12],0%
same,%Inh,[13],0%
same,%Inh,[14],7%
same,%Inh,[15],0%
same,%Inh,[16],0%
same,%Inh,[17],0%
same,%Inh,[18],0%
same,%Inh,[19],0%
same,%Inh,[20],23%
